HT1080 IDH1KD tx = kills HT-1080 cells with IDH1 knockdown. HT-1080 IDH1 knockdown viability, ATP luminescence, 48 h. Potency, µM (series often up to 46.1 µM), inactives show at the top dose activity, negative = toxicity, most hits filed as cytotoxic. 2% of 360,000 active. AID 686971;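 also: 0% = DMSO wells and -100% = cell-free medium wells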
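% activity derives from luminescence (CellTiter-Glo), normalised to DMSO and no-cell wells. HT-1080-IDH1KD cells, 750/well, had 48 h compound exposure at 37 °C.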
KB-3-1 cytotox = KB-3-1 parental cell cytotoxicity. KB-3-1 viability, CellTiter-Glo ATP luminescence, 72 h. Potency, µM (titrated, usually from 46.1 µM), usual class: cytotoxic. 1.4% of 400,000 active. AID 1347075; also: % is scaled to controls: 0 for no effect and ±100 for the full control effect; nearly all actives have a fitted effect of over 60% in size
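72 h, 37 °C compound treatment of KB-3-1 parental cells; CellTiter-Glo added, 10 min, luminescence read. Data corrected against DMSO-only plates and normalized before curve fitting.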
HT1080-NT tox = kills 2HG-producing HT-1080-NT fibrosarcoma cells; 1.6% of 360,000 active; AID 686970; HT-1080-NT fibrosarcoma viability, CellTiter-Glo ATP luminescence, 48 h; Potency, µM (top dose mostly 46.1 µM), for the others: at the top dose activity, negative = less viability, hits mostly cytotoxic;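 also: NT is the 2HG producing partner of a matched IDH1 knockdown line; 0% = DMSO-treated cells and -100% = media-only wells without cells; nearly all actives have a fitted effect of over 55% in size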
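Toxicity toward the 2HG-producing NT line was scored as %Activity, normalised to DMSO and no-cell wells, from CellTiter-Glo luminescence after 48 hours' treatment.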
HepG2 viability = kills HepG2 cells in TGF-b inhibitor counter-screen; 0.76% of 410,000 active; HepG2 CAGA-GFP viability, ATP luminescence, 18 h; AID 588856; Potency, µM (top dose mostly 46.1 µM), for the others: at the highest dose activity change, negative = cytotoxicity, actives largely listed as cytotoxic
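HepG2 CAGA-GFP cells (1000/well, DMEM with 1% FBS) received compound, then TGF-beta at 500 pg/mL final, and were incubated 18 hours at 37 degrees C. Viability was read by CellTiter-Glo luminescence. Media-only wells were set as complete cell-killing and DMSO as no toxicity.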
TGFb SMAD3 inh = TGF-b pathway inhibition; HepG2 CAGA-GFP TGF-b/SMAD3 reporter, GFP fluorescence, 18 h; TGF-beta stimulated, 500 pg/mL final; Potency, µM (highest dose often 46.1 µM), inactives show top-dose activity, negative = inhibition, actives largely listed as inhibitors; 1.2% of 410,000 active; AID 588855; also: % is scaled to controls: 0 for no effect and ±100 for the full control effect; nearly all actives have a fitted effect of over 65% in size
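First, reporter cells (HEPG2 CAGA-GFP) rested 2 h at 37 degrees C. Next, compounds were pinned in and TGF-beta added to 500 pg/mL final. After 18 h, GFP was imaged per cell and summed per well.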
KB-V1 cytotox = KB-V1 MDR subline cytotoxicity. KB-V1 MDR cells viability, CellTiter-Glo, 72 h. Potency, µM (highest dose often 46.1 µM), most hits filed as cytotoxic. 3.4% of 400,000 active. AID 1347076; also: % is scaled to controls: 0 for no effect and ±100 for the full control effect; nearly all actives have a fitted effect of over 60% in size
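Compound-treated KB-V1 multidrug-resistant cells, 72 h, 37 degrees C; viability by CellTiter-Glo. Fitted qHTS curves give the values.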
An asterisk follows results filed as active; i = inactive; ? = inconclusive; · = no result shown; ! = not confirmed by another sample; [ ] = another dose, or the depositor's remark. This is a sample that favours compounds with a hit; in the whole collection about 6.6% have one here. Calls follow the shape of the dose curve; as a rule, active = well fitted curve in the direction sought with a large enough effect; inconclusive = small, poorly fitted or top-dose-only effect, or another doubt; inactive = no such curve, though single readings can be large; an effect the other way counts as inactive or inconclusive. Potency is read from the fitted curve at half-maximal effect.

SMILES	HT1080 IDH1KD tx	KB-3-1 cytotox	HT1080-NT tox	HepG2 viability	TGFb SMAD3 inh	KB-V1 cytotox
Cc1cc(C)c2c(=O)cc(C(=O)Nc3ccc(C)c(Cl)c3)oc2c1	·	i	·	10.9%	14.3%	i
CCc1nnc(SCc2nc(-c3ccccc3)oc2C)c2cc3sccc3n12	·	i	·	-31.6%	5.9%	i
Cc1cccc2cc(CN(Cc3nnnn3C3CCCC3)C3CCCCC3)c(=O)[nH]c12	-0.9%	i	-11.4%	-3.8%	-1.2%	23.1µM*
C/C(=N\NC(=O)COc1cccc(C)c1)c1ccc2ccccc2c1O	?	?	20.6µM*	-58.6%	5.62µM*	i
Clc1ccc2ncc(-c3nnnn3-c3ccccc3)c(-c3ccccc3)c2c1	?	?	20.6µM*	-14.6%	?	i
Cc1ccc(CN2C(=O)c3ccccc3Sc3ccc(C(=O)NCc4ccco4)cc32)cc1	·	·	·	-21.3%	0.0%	·
O=C(COC(=O)c1ccccc1O)Nc1ccc(N2CCOCC2)cc1	1.3%	i	3.6%[9.24 µM]	-5.1%	-12.1%	i
COc1ccc(-n2cc(-c3ccccc3)c3c(N4CCOCC4)ncnc32)cc1	?	i	?	10.8%	?	16.4µM*
CN(C)C(=O)c1ccc(NC(=O)c2cccc(S(=O)(=O)N3CCN(Cc4ccccc4)CC3)c2)cc1	-7.1%	i	-5.3%	-0.4%	-13.9%	i
CCOCC(=O)Nc1c(C(=O)N2CCN(c3ncccn3)CC2)oc2ccccc12	-2.2%	i	0.2%	-28.2%	-5.5%	i
CC1(C(=O)Nc2cccc3cccnc23)CCN1Cc1ccccc1OC(F)F (stereo not given)	?	i	?	-39.4%	?	i
O=C(NCc1ccc2c(c1)OCO2)c1nnc(Cc2ccc(F)cc2)o1	0.8%	i	-0.4%	-21.2%	?	i
CCOC(=O)c1cc(C)nc(Sc2ccc(C)cc2)c1C#N	20.6µM*	?	?	20.7%	27.4%	i
O=C(NC(NC(=S)N1CCOCC1)C(Cl)(Cl)Cl)c1cccc2ccccc12 (stereo not given)	-1.3%	i	13.7%	-8.9%	-8.5%	16.4µM*
COc1ccc(C2C3=C(Nc4ncnn42)c2ccccc2CCC3)cc1 (stereo not given)	-2.0%	i	-5.5%	-1.9%	-30.8%	i
COc1ccc(C(=O)Oc2c(Sc3ccc(C)cc3)c(C)nn2C(C)(C)C)cc1OC	·	i	·	-17.3%	?	i
Cc1ccc(NC(=O)CSc2nccn2C2CCCC2)cc1	·	·	·	-3.6%	1.4%	·
O=C(CCCc1nc(-c2ccc(Cl)cc2)no1)N1CCOCC1	-23.3%	?	-18.6%	-19.6%	-24.7%	9.2µM*
Cc1ccc(C(C)C)c(OCc2ccc(C(=O)N/N=C/c3cccc(O)c3O)cc2)c1	?	i	9.2µM*	-36.5%	?	i
CCOc1[nH]c(/N=C/c2ccc(OC)cc2)c(C#N)c1C#N	·	i	·	-34.2%	2.9%	i
CCN(CC(=O)Nc1ccc2c(c1)OCCO2)CC(=O)Nc1ccccc1C(F)(F)F	0.9%	i	5.5%	5.3%	-7.7%	11.6µM*
CN(C)CCCNc1nc2cc(-c3ccsc3)sc2c(=O)n1C	?	?	?	1.1%	-19.8%	i
COc1cccc(-n2c(CN3CCN(c4ccc(C)cc4)C(C)C3)nc3ccc([N+](=O)[O-])cc3c2=O)c1 (stereo not given)	0.2%	i	-2.1%	4.3%	6.2%	14.6µM*
Cc1cc2c(=Cc3ccc(N(C)C)cc3)c3ccccc3n2[n+]1C	4.61µM*	i	14.6µM*	-29.3%	6.31µM*	i
OCCN1CCN(C2CCC(c3ccc(F)cc3)c3ccc(F)cc32)CC1 (stereo not given)	23.1µM*	?	18.4µM*	i	20µM*	?
SMILES	HT1080 IDH1KD tx	KB-3-1 cytotox	HT1080-NT tox	HepG2 viability	TGFb SMAD3 inh	KB-V1 cytotox
COc1ccc(Nc2nc3cc(C)ccc3cc2C#N)c(OC)c1	?	2.06µM*	-25.0%	2.0%	0.7%	i
COC(=O)c1ccc(NC(=O)CSc2ncc3c(n2)-c2cc(Cl)ccc2N(Cc2ccccc2)S3(=O)=O)cc1	·	i	·	-16.2%	-5.0%	i
COCCn1c(SCC(=O)c2c(C)[nH]c3ccccc23)nc2cc(C(=O)NC(C)C)ccc2c1=O	·	i	·	-18.7%	?	i
Cc1noc(-c2ccc(N(C)Cc3ccccc3)c([N+](=O)[O-])c2)n1	·	i	·	-18.4%	?	i
Cn1c(=O)c2c(ncn2CC(=O)Nc2nc(-c3ccccc3Cl)cs2)n(C)c1=O	-29.6%	?	-28.0%	-12.5%	-0.9%	20.6µM*
CCC(C(=O)NC1CCC(C)CC1)n1nc(C)c2sc3ccccc3c2c1=O (stereo not given)	·	i	·	2.0%	12.0%	i
O=c1c(-c2cc3ccccc3o2)[n+]([O-])c2ccccc2n1OCc1ccccn1	3.0%	i	0.7%	-11.1%	-0.5%	3.66µM*
Cc1ccc(Cl)cc1N1CCN(C(=O)Cn2cnc3sc(C)c(S(=O)(=O)N4CCC(C)CC4)c3c2=O)CC1	·	?	·	3.9%	-22.2%	i
Cc1cc(C)cc(NC(=O)CSc2nnc(-c3ccccc3C)o2)c1	?	i	7.0%	-9.4%	-2.0%	11.6µM*
COCCC(=O)N1CCC(Oc2ccc(C(=O)NC3Cc4ccccc4C3)cc2)CC1	-14.2%	i	-1.5%	-13.3%	-17.2%	4.11µM*
CCC(=O)Nc1cc(-c2nn(C)c(=O)c3ccccc23)ccc1OC	-18.8%	i	2.9%	-1.5%	38.1%	11.6µM*
COc1ccc(NC(=O)c2c(NCc3ccc(OC)c(OC)c3OC)sc3c2CCC3)c(OC)c1	·	i	·	-31.6%	-3.9%	i
CCOc1ccccc1N1CCN(C(=O)c2cc3ccccc3cc2OC)CC1	5.17µM*	3.66µM*	?	-0.7%	-29.3%	16.4µM*
COc1ccc2c(c1)OC[C@H]1[C@H]2N2C(=O)c3ccccc3NC(=O)[C@@]2(C)[C@H]1c1ccccc1	?	20.6µM*	?	-2.8%	?	?
O=C(NCc1ccc(F)cc1)c1cccc(S(=O)(=O)N2CCCC2)c1	2.4%	i	-5.1%	-2.8%	-8.3%	23.1µM*

Source: PubChem (National Center for Advancing Translational Sciences (NCATS))
